Rows were chosen to be rich in hits. Some 19% of all compounds tested hit in one or more screens of this group.
HT1080-NT tox: qHTS for induction of synthetic lethality in tumor cells producing 2HG: qHTS for the HT-1080-NT fibrosarcoma cell line; HT-1080-NT fibrosarcoma viability, CellTiter-Glo ATP luminescence, 48 h; Potency, µM (titrated, usually from 46.1 µM), for inactives: at the top dose activity, negative = less viability, usual class: cytotoxic; 360,000 compounds, 1.6% hits;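 note: NT is the 2HG producing partner of a matched IDH1 knockdown line; potency is the fitted concentration of half-maximal effect; 0% = DMSO-treated cells and -100% = media-only wells without cells; nearly all actives have a fitted effect of over 55% in size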
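Fibrosarcoma NT cells, 750 per well in 5% FBS RPMI, were exposed to compound for 48 hours. Viability: CellTiter-Glo luminescence.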
TDP1 cell CPT: qHTS for Inhibitors of human tyrosyl-DNA phosphodiesterase 1 (TDP1): qHTS in cells in presence of CPT. 420,000 compounds, 12% hits. chicken DT40 Tdp1-/-;hTDP1 cells + 20 nM CPT, ATP luminescence, 48 h. Potency, µM (highest dose often 46.2 µM), for the others: at the top dose activity change, negative = growth inhibition, hits mostly inhibitors; note: potency is the fitted concentration of half-maximal effect; nearly all actives have a fitted effect of over 55% in size
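Cell growth measured by CellTiter-Glo luminescence after a minimum 48 h, 37 C compound exposure with 20 nM CPT in Tdp1-knockout DT40 cells stably expressing hTDP1, seeded 400/well; qHTS titration format.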
HT1080 IDH1KD tx: qHTS for induction of synthetic lethality in tumor cells producing 2HG: qHTS for the HT-1080-IDH1KD cell line | HT-1080 IDH1 knockdown viability, ATP luminescence, 48 h | Potency, µM (titrated, usually from 46.1 µM), for the others: at the highest dose activity, negative = toxicity, usual class: cytotoxic | 360,000 compounds, 2% hits;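 note: potency is the fitted concentration of half-maximal effect; 0% = DMSO wells and -100% = cell-free medium wells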
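Knockdown cells (IDH1KD HT-1080) received compounds 2 h after plating at 750 cells/well and were kept 48 h at 37 °C in 5% FBS RPMI. A CellTiter-Glo luminescence read gave % activity for curve fitting.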
IL-1B inflam inh: qHTS for Inhibitors of Inflammasome Signaling: IL-1-beta AlphaLISA Primary Screen | THP-1 LPS/ATP IL-1B secretion, AlphaLISA, 16 h; hits give low values | activity change, % at 57.5 µM | 360,000 compounds, 4.7% hits | AID 743279, 2014; in the data active = activity change below about -50%; inconclusive = mostly about -30% to -49%
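Secreted IL-1B measured by AlphaLISA bead assay after 16 h compound exposure of THP-1 cells; compounds (final up to 57.5 uM) added 1 h before LPS (250 ng/mL) and ATP (1.25 mM) stimulation; lower signal means less secretion.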
DT40 TDP1 no CPT: qHTS for Inhibitors of human tyrosyl-DNA phosphodiesterase 1 (TDP1): qHTS in cells in absence of CPT | DT40 Tdp1-/- hTDP1 cells, no CPT, ATP luminescence, 48 h | Potency, µM (titrated, usually from 46.2 µM), without a hit: at the top dose activity change, negative = growth inhibition, most hits filed as inhibitors | 420,000 compounds, 15% hits | AID 686978, 2013; note: potency is the fitted concentration of half-maximal effect; nearly all actives have a fitted effect of over 55% in size
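Growth of hTDP1-complemented DT40 Tdp1-knockout cells is measured by ATP luminescence after at least 48 hr compound exposure at 37 °C, with DMSO substituting for the 20 nM CPT used in the parallel screen.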
* = called active by the depositor; ? = inconclusive; nt = no result given; [ ] = another dose, or the depositor's remark. Unless noted, calls come from the whole dose curve; as a rule, active = well fitted curve in the direction sought with a large enough effect; inconclusive = small, poorly fitted or top-dose-only effect, or another doubt; inactive = no such curve, though single readings can be large; an effect the other way counts as inactive or inconclusive. Unless noted, % is set by controls: 0 for no effect and ±100 for the full control effect.

SMILES	HT1080-NT tox	TDP1 cell CPT	HT1080 IDH1KD tx	IL-1B inflam inh	DT40 TDP1 no CPT
C[C@H](CO)N1C[C@H](C)[C@@H](CN(C)S(=O)(=O)c2ccccc2)Oc2ccc(NC(=O)Nc3ccc4c(c3)OCO4)cc2C1=O	-4%	?	0%	-19	?
CCCCCC(=O)Nc1cccc(C2=NOC3(C2)C[C@@H](C(N)=O)N(C(=O)Cc2ccc([N+](=O)[O-])cc2)C3)c1 (stereo partly drawn)	1%	?	-2%	-29	?
COc1ccccc1NC(=O)N(C)C[C@H]1Oc2ncc(Br)cc2C(=O)N([C@H](C)CO)C[C@H]1C	16%	3%	13%	15	?
O=C(NCCCc1nc2ccccc2n1CCOc1ccccc1)C1CCCCC1	nt	-28%	nt	nt	-26%
CC(C)(C)c1cc(-c2n[nH]c(=S)n2-c2ccc(Cl)cc2)n[nH]1	-2%	?	-1%	4	?
Cc1sc(NC(=O)CN(Cc2ccc(F)cc2)C(=O)C(C)C)c(C(N)=O)c1C	?	3.7µM*	0%	?	2.3µM*
Cc1cc(C(=O)Nc2ccc(N3CCCC3)c(Cl)c2)ccc1[N+](=O)[O-]	-19%	?	0%	nt	18µM*
O=C(c1ccc(S(=O)(=O)N2CCOCC2)cc1)N(c1ccccn1)C1CCCCC1	1%	?	11%	10	?
Cc1ccc2nc(N)nnc2c1	2%	?	3%	-3	0.52µM*
NC(=O)c1ccc(NC(=O)C#Cc2ccccc2)cc1	21µM*	?	16µM*	-101*	8.2µM*
CN(C)c1nnnn1-c1ccc(Oc2ncc(C(F)(F)F)cc2Cl)cc1	-1%	-10%	6%	28	?
CC#CC[N+](C)(C)CCCCCCCCCC	-27%	2.3µM*	?	-59*	1.8µM*
O=C(Cn1nc(-c2ccccc2Cl)ccc1=O)Nc1ccccc1-c1ccccc1	-17%	?	-23%	1	18µM*
O=S(=O)(c1ccc(Cl)cc1)N1CCN(CCc2ccccc2)CC1	2%	-24%	1%	-5	-21%
CC1(C(=O)NCc2ccc3c(c2)OCO3)CCN1C(=O)CCc1ccc(Cl)cc1Cl (stereo not drawn)	-17%	21µM*	?	-15	15µM*
Cc1nn(-c2ccccc2)c(C)c1/C=N/NC(=O)c1cc(-c2ccc(Cl)s2)[nH]n1	0.63µM*	4.6µM*	0.89µM*	-12	4.1µM*
COc1ccc(CCN2C(=O)c3ccccc3NC2c2cc(Cl)c(O)c(OC)c2)cc1 (stereo not drawn)	1.6µM*	4.6µM*	2.9µM*	29	4.1µM*
Cc1c(C(=O)NCC2(N3CCCCC3)CCCC2)cnn1-c1nccc(-c2ccccc2F)n1	nt	0%[9.04 µM]	nt	nt	-7%
O=C(NC(=S)NCc1ccco1)c1ccccc1[N+](=O)[O-]	0%	0%	-3%	16	12%
Oc1ccc(C=NNC(=S)Nc2ccc(F)cc2)c(O)c1	?	-104%	18µM*	145	?
O=C(Cn1cc(C(F)(F)F)ccc1=O)N1CCN(S(=O)(=O)c2ccccc2)CC1	3%	-13%	0%	10	-12%
O=[N+]([O-])c1cccc(Cl)c1CSc1ccccn1	10%	37%	20%	-6	-7%
CCOC(=O)c1c(CN2CCC(C)CC2)oc2ccc(OC)cc12	-2%	23µM*	-6%	-29	?
COc1ccc(NC(=O)c2ccco2)c(NC(=O)c2ccc([N+](=O)[O-])cc2)c1	-17%	-18%	-8%	13	10%
Cc1ccc(CSc2nc3ccc(NC(=O)COc4ccccc4)cc3s2)cc1	nt	15µM*	nt	nt	?
